In the supplement of paper PMC6555819:

Key:
Experiment in all cases: PBM binding z-score (relative to random genomic background probes); higher = stronger binding; sequences stand for … in GC…GCGATTGACAGCGTAGAATGAAGG
[1] = system: FXR:RXRa (NR concentration 270 nM, RXRa partner concentration 90 nM)
In short: (§1)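 Binding z-scores were set against random background probes. The data came from custom Agilent 4×180K protein-binding microarrays carrying double-stranded probes with 34-nt variable regions, incubated 1 h with ligand-free nuclear receptor dimers. Partner-specific antibodies detected binding, and scanned fluorescence was regression-normalized.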

[2] = system: LXRa:RXRa (NR concentration 270 nM, RXRa partner concentration 90 nM)
In short: as §1

[3] = system: LXRa homodimer (NR concentration 270 nM)
In short: as §1

[4] = system: LXRb:RXRa (NR concentration 270 nM, RXRa partner concentration 90 nM)
In short: as §1

[5] = system: LXRb homodimer (NR concentration 270 nM)
In short: as §1

[6] = system: PPARa:RXRa (NR concentration 270 nM, RXRa partner concentration 90 nM)
In short: as §1

[7] = system: PPARg:RXRa (NR concentration 180 nM, RXRa partner concentration 90 nM)
In short: as §1

[8] = system: PPARg:RXRa 270nM:90nM, anti-RXR (NR concentration 270 nM, RXRa partner concentration 90 nM)
In short: as §1

[9] = system: PPARg:RXRa 30nM:10nM, anti-RXR (NR concentration 30 nM, RXRa partner concentration 10 nM)
In short: as §1

[10] = system: PPARg:RXRa 90nM:30nM, anti-RXR (NR concentration 90 nM, RXRa partner concentration 30 nM)
In short: as §1

[11] = system: PPARg:RXRa DBDmut IVT, anti-RXR (DBD mutation: RXRa K156A/R161A, NR concentration 270 nM, RXRa partner concentration 90 nM)
In short: as §1

[12] = system: PPARg:RXRa IVT, anti-PPARg (NR concentration 270 nM, RXRa partner concentration 90 nM)
In short: as §1

[13] = system: PPARg DBDmut:RXRa IVT, anti-PPARg (DBD mutation: PPARg1 K132A/R137A, NR concentration 270 nM, RXRa partner concentration 90 nM)
In short: as §1

[14] = system: PPARg DBDmut IVT, anti-PPARg (DBD mutation: PPARg1 K132A/R137A, NR concentration 270 nM)
In short: as §1

[15] = system: PPARg homodimer (NR concentration 180 nM)
In short: as §1

[16] = system: PXR:RXRa (NR concentration 270 nM, RXRa partner concentration 90 nM)
In short: as §1

[17] = system: PXR homodimer (NR concentration 270 nM)
In short: as §1

[18] = system: RARa:RXR (NR concentration 270 nM, RXRa partner concentration 90 nM)
In short: as §1

[19] = system: RARa homodimer (NR concentration 270 nM)
In short: as §1

[20] = system: RARb:RXRa (NR concentration 270 nM, RXRa partner concentration 90 nM)
In short: as §1

Row | Sequence | PBM binding z-score [1] | PBM binding z-score [2] | PBM binding z-score [3] | PBM binding z-score [4] | PBM binding z-score [5] | PBM binding z-score [6] | PBM binding z-score [7] | PBM binding z-score [8] | PBM binding z-score [9] | PBM binding z-score [10] | PBM binding z-score [11] | PBM binding z-score [12] | PBM binding z-score [13] | PBM binding z-score [14] | PBM binding z-score [15] | PBM binding z-score [16] | PBM binding z-score [17] | PBM binding z-score [18] | PBM binding z-score [19] | PBM binding z-score [20]
1 | CCTTACGGGTCACTGACAGGATATAGCATTTGGA | 5.3 | 3.68 | 0.191 | 3.28 | -0.185 | 5.22 | 4.58 | 4.24 | 1.5 | 2.88 | 3.33 | 3.54 | 1.02 | 0.966 | 2.23 | 3.03 | 0.183 | 3.85 | 1.33 | 3.95
2 | ATCTCTAGGTAAGACTCAGTTCAGTGATGAACGC | 0.343 | 0.402 | 0.634 | 0.249 | 0.676 | 0.268 | 0.294 | 0.427 | 0.243 | 0.302 | 1.78 | 1.28 | 1.15 | 1.33 | 1.36 | 0.974 | 1.63 | 0.24 | 0.763 | 0.357
3 | TCGAGTAGGTTACCAATCGGGCATTCAGCTTTCT | -0.222 | 0.961 | -0.836 | -0.125 | -1.27 | 0.717 | -0.0284 | 1.08 | 1.26 | 1.27 | 3.13 | 2.4 | -0.0689 | -0.723 | -0.473 | -0.159 | -0.753 | -0.172 | -0.843 | 0.778
4 | CCTGCTAGCTCAATGGTCAGCTAAAGCAGCTCGC | -0.674 | -0.624 | -0.571 | -0.457 | -0.691 | -0.408 | -0.805 | -0.234 | -0.854 | -0.539 | -0.172 | -0.705 | -1.42 | -1.42 | -0.534 | -0.568 | -0.761 | -0.44 | -0.89 | 0.0479
5 | ATACCAATGTGATCGTGAGGTCGTTGATACTAAC | 1.13 | 0.684 | 0.704 | 0.894 | -0.063 | 0.905 | 0.346 | 0.198 | 0.123 | 0.295 | -0.174 | 0.568 | 0.648 | 1.38 | 0.242 | 2.06 | 1.23 | 1.39 | -0.115 | 0.569
6 | ATCTCTAGGTAAAACTTCAGTGAATCCCGAGGAT | 0.0366 | 0.047 | -0.183 | -0.182 | 0.628 | 0.249 | 0.323 | 0.56 | 0.176 | 0.539 | 1.85 | 1.8 | 1.22 | 0.94 | -0.0625 | -0.0735 | 0.231 | -0.12 | 0.676 | 0.128
7 | CATACAGGGTGAGCTAGGCCAGAGTAGGGACGGC | 0.0783 | -0.27 | -0.348 | -0.501 | -0.241 | 0.234 | 0.608 | -0.129 | -0.308 | -0.186 | 0.503 | 1.32 | -0.282 | -0.518 | -0.692 | -0.394 | -0.379 | -0.0235 | -0.0733 | 0.894
8 | TCCAGTAGGTTACCAATGGGGCATTCAGCTTTCT | 0.247 | 1.53 | -0.513 | 0.676 | -0.862 | 1.6 | 1.15 | 2.54 | 2.63 | 2.39 | 4.6 | 4.34 | -0.355 | -0.253 | 0.0888 | 0.286 | -0.589 | 0.451 | -0.883 | 1.31
